This is part of a sample that, as a whole, favours compounds with a hit. Of some 83,000 tested, about 20% had one in any assay.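 Plates (96-well) were seeded with cells, treated with compound at one concentration, and incubated for 48 hours before percent growth was determined.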 Activity calls are given as the source filed them. How the source made its calls: active means growth percent below 10; inactive means the rest.
System: HL-60(TB) leukemia
Assay: NCI-60 one-dose screen, 48 h (100 = growth as untreated, 0 = no growth, -100 = all killed)
Settings: 10 µM unless noted

| Compound | growth |
| --- | --- |
| C=CCC(OC(C)=O)c1ccc(OC)c(OC)c1 (stereo not given) | 116% (inactive) |
| COc1ccc(SC2c3ccc(O)cc3Oc3nc(N)c(C#N)c(N)c32)cc1 (stereo not given) | 46.9% (inactive) |
| CCN(CC)c1ccc(C(=C2C=CC(=[N+](CC)Cc3cccc(S(=O)(=O)O)c3)C=C2)c2ccc(N(CC)Cc3cccc(S(=O)(=O)O)c3)cc2)cc1 | -22.2% (active) |
| Nc1nc(N)c(N=Nc2ccccc2)c(-c2ccccc2)n1 | 71.4% (inactive) |
| Cc1ccc(CSCc2ccc(C(=O)NC3CC3)o2)cc1 | 59.5% (inactive) |
| COc1cc2oc(-c3cccc(C(=O)Nc4ccccc4)c3)cc(=O)c2c(O)c1OC | 92.7% (inactive) |
| COc1cc(C(=O)NNC(=O)c2ccccc2O)cc(OC)c1OC | 80.4% (inactive) |
| C=C(C)[C@@H]1CC[C@]2(C(=O)N3CCN(C)CC3)CC[C@]3(C)[C@H](CC[C@@H]4[C@@]5(C)CCC(=O)C(C)(C)[C@@H]5CC[C@]43C)[C@@H]12 | 60.1% (inactive) |
| O=C(Cn1cc(CN2C(=O)c3ccccc3S2(=O)=O)nn1)Nc1ccc([N+](=O)[O-])cc1Cl | 94.6% (inactive) |
| COC1=CC(c2ccc[nH]2)=N/C1=C\c1[nH]c(C)c(C(=O)Oc2ccccc2)c1C | 11.4% (inactive) |
| Oc1c(CN2CCOCC2)cc(COCc2ccccc2)c2cccnc12 | 0.702% (active) |
| C=C(C)Cn1c(SCC(=O)c2cccs2)nc2sc3c(c2c1=O)CCCC3 | 63.2% (inactive) |
| COc1ccc2c(c1)nnc1c3cccnc3[nH]c21 | -31.4% (active) |
| CCCCCCCCCCCCCCCCCCNC(=O)[C@H]1CSC(c2ccc(OC)c(F)c2)N1 (stereo not given in full) | -60.3% (active) |
| Brc1ccc2c(c1)c(-c1nc(-c3c[nH]c4ncccc34)cs1)cn2CCCN1CCCCC1 | 13.3% (inactive) |
| C[C@@H](O)[C@H]1C(=O)N2C(C(=O)O)=C(SC3CN[C@H](C(=O)N(C)C)C3)[C@H](C)[C@H]12 (stereo not given in full) | 87% (inactive) |
| COc1cccc(C(=O)NCCNc2cc(-c3cn(-c4ccccc4)nc3-c3cccc(OC)c3)ccn2)c1 | 41.5% (inactive) |
| Cc1nc(-c2ccccc2)cc2c(O)c(C(=O)N/N=C/Cc3ccccc3)[nH]c(=O)c12 | 76.8% (inactive) |
| COc1ccccc1N1CCN(C(CNS(=O)(=O)c2ccc(Cl)cc2)c2cccnc2)CC1 (stereo not given) | 66.1% (inactive) |
| COc1ccc(Cl)cc1Nc1nc(C(F)(F)F)ccc1C(=O)N/N=C/c1ccccc1Cl | -11.3% (active) |

| Compound | growth |
| --- | --- |
| COc1ccc(/C(C)=C(\c2ccc(Cl)cc2)c2ccc(OCCN3CCCCC3)cc2)cc1 | 32.8% (inactive) |
| CS(=O)(=O)Nc1cc(-c2ccc3ncnc(Nc4cccc(Cl)c4)c3c2)cnc1Cl | 2.67% (active) |
| CN(C)CCC1(c2ccccc2)CCN(C)C1=O (stereo not given) | 109% (inactive) |
| CC1(C)CC2=C3C=C[C@@H]4[C@@]5(C)CCC(=O)C(C)(C)[C@@H]5CC[C@@]4(C)[C@]3(C)CC[C@@]2(C(=O)O)C[C@H]1O | 23% (inactive) |
| COC1=C(OC)C(=O)C(CCCCCCCCCCO)=C(C)C1=O | 76.8% (inactive) |
| S=C(S)OCN1CCOCC1 | 106% (inactive) |
| Clc1nc(-c2ccccn2)nc2sc3c(c12)CCCCCC3 | 96% (inactive) |
| COc1cccc(/C=C/C(=O)c2c(C)nc3ccccc3c2/C=C/c2ccc(C)cc2)c1OC | 36% (inactive) |
| CCN1CCN(C(=O)[C@]23CCC(C)(C)C[C@@H]2C2=CC[C@@H]4[C@@]5(C)C/C(=C/c6cccnc6)C(=O)C(C)(C)[C@@H]5CC[C@@]4(C)[C@]2(C)CC3)CC1 | -37.3% (active) |
| COc1cccc(/C=C/c2c(C(=O)O)cccc2[N+](=O)[O-])c1OC | 97.4% (inactive) |
| COc1ccc(/C(=C(\c2ccccc2)[N+](=O)[O-])c2ccc(OCCN3CCCC3)cc2)cc1 | 64.1% (inactive) |
| O=C(Nc1cc(C(F)(F)F)cc(C(F)(F)F)c1)Nc1ccc(OCc2nnc(-c3ccc(Cl)cc3)o2)c(F)c1 | 5.4% (active) |
| CN1CCN(c2nc(NCCNc3ccnc4cc(Cl)ccc34)c3ccccc3n2)CC1 | -63.3% (active) |
| COc1ccc(C(=O)/C=C/c2sc(Cl)nc2Cl)cc1 | 32.3% (inactive) |
| Cn1c2ccccc2c2c3c(c4c5cc(Br)ccc5n(C)c4c21)C(=O)N(O)C3=O | -33.2% (active) |
| Nc1n[nH]c2cccc(C#Cc3cccc(C(=O)Nc4ccc(Cl)c(C(F)(F)F)c4)c3)c12 | 21% (inactive) |
| O=C1NC(=O)C(=Cc2cc(-c3ccc(Cl)cc3)n(-c3ccccc3)n2)C(=O)N1 | 89.5% (inactive) |
| O=C(CCCCCCN1CC(=O)N2[C@@H](c3ccc(Cl)cc3)c3[nH]c4ccccc4c3C[C@H]2C1=O)NO | 46.8% (inactive) |
| COCCOCCOCc1n(Cc2ccc3ccccc3n2)c2ccccc2[n+]1Cc1ccc2ccccc2n1 | -42.9% (active) |
| Brc1cccc(-c2cc(-c3ccc4c(c3)OCCCO4)[nH]n2)c1 | 47.7% [25 µM] (inactive) |

Reference: PubChem BioAssay (NCI)
